From PubChem
Hits are enriched below; roughly 0.9% of the tested compounds scored in any of these assays.
PPARg SRC-1 ag – promotes SRC-1 coactivator recruitment by human PPARgamma | PPARgamma-SRC-1 coactivator recruitment biochemical assay | activation, % at 8 µM | 0.41% of 200,000 active; in the data active = activation above about 19%;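 note: 0% = DMSO and 100% = reference agonist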
Target sequence (P37231 whole entry, looked up): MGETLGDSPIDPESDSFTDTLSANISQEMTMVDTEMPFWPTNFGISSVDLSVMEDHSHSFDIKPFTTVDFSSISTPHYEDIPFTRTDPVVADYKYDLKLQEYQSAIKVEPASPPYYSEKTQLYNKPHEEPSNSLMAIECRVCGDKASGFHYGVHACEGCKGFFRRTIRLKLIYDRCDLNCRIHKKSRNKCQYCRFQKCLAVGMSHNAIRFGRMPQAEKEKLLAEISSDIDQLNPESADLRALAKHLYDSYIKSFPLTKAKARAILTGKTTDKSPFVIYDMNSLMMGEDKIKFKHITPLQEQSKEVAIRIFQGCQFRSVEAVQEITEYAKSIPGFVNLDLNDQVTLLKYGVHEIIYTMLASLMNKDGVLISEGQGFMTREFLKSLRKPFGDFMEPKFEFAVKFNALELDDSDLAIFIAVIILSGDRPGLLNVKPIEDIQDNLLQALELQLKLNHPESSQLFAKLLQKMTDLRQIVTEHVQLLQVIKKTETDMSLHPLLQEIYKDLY
PPARg SRC-2 ag – agonists of SRC-2 recruitment by human PPARgamma. 0.34% of 200,000 active. AID 1032. P37231. PPARgamma LBD-SRC-2 recruitment, biochemical. activation, % at 8 µM; in the data active = activation above about 22%;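 note: 0% = vehicle and 100% = reference agonist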
PPARg SRC3 recr – PPARgamma-driven SRC-3 recruitment agonism; biochemical PPARgamma/SRC-3 coactivator recruitment assay; AID 731; P37231; activation, % at 8 µM; 0.26% of 200,000 active; in the data active = activation above about 23%;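 note: 0% = DMSO and 100% = reference agonist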
SRC1 TRFRET art – counter-screen for PPARgamma SRC-1 recruitment agonists: TR-FRET artefact | TR-FRET detection artefact counter-screen, emission ratio; stronger effect = higher value | TR-FRET ratio at 8 µM | 0.34% of 99,000 active; in the data active = TR-FRET ratio above about 2300
TR-FRET SRC-2 ct – flags TR-FRET format artefacts in PPARgamma SRC-2 recruitment agonist screen. TR-FRET artefact counter-screen; stronger effect = higher value. TR-FRET ratio at 8 µM. AID 1049. 0.4% of 200,000 active
SRC3 TRFRET art – TR-FRET artefact, counter-screen to PPARgamma/SRC-3 agonist assay. PPARgamma/SRC-3 format; stronger effect = higher value. TR-FRET ratio at 8 µM. 0.39% of 99,000 active. AID 1048
Numbers without * were called inactive; x = no result shown. Cut-off read from the data, not from the text of the source, unless noted: active = TR-FRET ratio above about 2000; inactive = the rest.

SMILES	PPARg SRC-1 ag	PPARg SRC-2 ag	PPARg SRC3 recr	SRC1 TRFRET art	TR-FRET SRC-2 ct	SRC3 TRFRET art
COc1ccc(-c2cn3cccnc3n2)cc1Br	0	1	0	1584	1548	1496
CCOc1ccc(-c2nn(-c3ccccc3)cc2/C=C2\SC(=S)N(C3CCS(=O)(=O)C3)C2=O)cc1 (stereo not drawn)	-4	-8	-13	x	1500	x
CCOC(=O)C1=C(C)Nc2ccccc2N=C1NC(=O)c1ccc(Cl)c(S(=O)(=O)N2CCCC2)c1	5	4	1	2193	1448	2223*
Cc1c(C(=O)OCC(=O)c2ccc3c(c2)OCCO3)oc2ccccc12	8	-4	-1	x	2066*	x
COC(=O)c1sccc1NC(=O)c1ccc(Br)s1	43*	10	14	x	1947	x
O=[N+]([O-])c1ccc(COc2cccc(CNc3ccc(F)cc3)c2)cc1	-2	-3	-4	1914	1394	1639
Cc1sc2ncnc(N[C@@H](CCC(=O)O)C(=O)O)c2c1C	9	6	-2	x	1725	x
C=CCOc1cccc(C2C(C(=O)c3ccco3)=C(O)C(=O)N2CCN(CC)CC)c1 (stereo not drawn)	8	7	0	x	1590	x
COc1ccccc1-c1cc(-c2ccccc2)nc(SC(C(N)=O)c2ccccc2)c1C#N (stereo not drawn)	8	7	-1	x	3201*	x
C[C@H]1C(=O)N(C)CCN1C(=O)c1ccccc1OC1CCN(S(C)(=O)=O)CC1	-1	-3	-6	1555	1501	1521
COc1ccccc1CN(C)C(=O)c1ccc2c(c1)NC(=O)CS2	-4	8	48*	x	1488	x
COc1ccc(Br)cc1C(=O)N/N=C/c1ccc([N+](=O)[O-])cc1	30*	5	0	2467*	1717	1795
COc1ccc2sc3ccccc3c(=O)c2c1	3	6	3	x	2220*	x
O=C(c1cccc(C(F)(F)F)c1)N1CCN(c2cc(=O)[nH]nc2-c2ccccc2)CC1	-9	-10	33*	x	1357	x
O=C(Nc1nc(-c2ccccc2)c(C(=O)c2ccccc2)s1)c1ccc(S(=O)(=O)N2CCCCC2)cc1	0	12	1	1695	1588	1554
CCOC(=O)C(=O)NNc1cccc(C)c1C	5	6	5	1915	1658	1725
O=C(CN1C(=O)c2ccccc2S1(=O)=O)Nc1ccccc1	-6	-7	-5	x	1472	x
O=c1n(Cc2ccccc2)c2cc(Cl)cnc2n1Cc1ccccc1	3	-1	10	x	1586	x
COc1cc(NC(=O)c2ccc(Cl)cc2Cl)ccc1-c1cc2ccccc2oc1=O	13	17	18	x	2335*	x
CCc1c(C(=O)NC2CCCC2)csc1C	0	11	-4	x	1761	x
Nc1nc(C(=O)N2CCOCC2)nn1C(=O)c1ccc(Cl)cc1	-1	-10	2	1881	1374	1454
Cc1ccccc1Nc1scc(-c2ccc(Cl)cc2)[n+]1-c1ccccc1C	5	9	9	2015	2007*	1661
CCc1ccc(OCC(=O)NNC(=O)CSc2ncnc3sc(C)c(C)c23)cc1	54*	11	19	x	1696	x
O=C1CCCN1CCNC(=S)Nc1ccccc1	1	0	11	x	1426	x
COc1ncnc2c1oc1nc(CC(C)C)c3c(c12)CCCC3	-1	0	5	x	1453	x
SMILES	PPARg SRC-1 ag	PPARg SRC-2 ag	PPARg SRC3 recr	SRC1 TRFRET art	TR-FRET SRC-2 ct	SRC3 TRFRET art
COc1ccc(N2C(=O)c3ccccc3NC2c2ccc(OC)c(COc3ccccn3)c2)cc1 (stereo not drawn)	-3	-2	0	2104	1704	1598
COc1cc(OC)cc(C(=O)NCC(=O)OCC(=O)/C=C2/N(C)c3ccccc3C2(C)C)c1	2	-4	-3	1763	1591	1511
Fc1ccc2nc(Nc3nc4cc5c(cc4s3)OCO5)sc2c1	-6	4	-8	1631	1428	1305
COC(=O)c1cnn(-c2nc3c(C)cccc3s2)c1C	61*	-1	-10	x	1578	x
Cc1onc(-c2ccccc2Cl)c1C(=O)Nc1ccc(F)c(F)c1	1	1	18	x	1401	x
O=C(CSCc1ccc(Cl)cc1)Nc1ccc(S(=O)(=O)N2CCCCCC2)cc1	4	-2	1	1472	1446	1378
O=C(O)c1cc(-c2cccs2)nn1-c1cccc(Cl)c1	6	-4	4	1898	1488	1777
CS(=O)(=O)N(CC(=O)NCc1ccccc1Cl)C1CCCCC1	1	-2	2	1787	1369	1634
N#Cc1ccc(/C=N/N=C(N)N)cc1	3	7	26*	x	1780	x
Cc1cc(-c2n[nH]c(=S)n2-c2ccccc2)nn1C	14	12	6	2186	1825	1839
O=C(Nc1ccc(F)cc1F)c1csc(-c2cccs2)n1	5	10	6	1858	2010*	1765
S=C1NC(c2cccs2)=CC(c2ccc(Br)cc2)N1 (stereo not drawn)	13	3	0	1797	1561	1598
O=C(Nc1nc(-c2ccco2)c(-c2ccco2)s1)C1CCC1	11	9	12	2403*	1761	1995
Cc1nn2cc(-c3cccc(Cl)c3)cnc2c1Cl	-1	3	-1	2094	1784	1532
Cc1n[nH]c(C)c1S(=O)(=O)N(CC(=O)Nc1ccc2c(c1)OCCO2)c1ccc(C(C)C)cc1	7	24*	0	x	1632	x
CCn1c(O)c(C=Nc2ccccc2)oc1=S	11	8	5	x	1976*	x
CCOC(=O)CSc1nnc(CNc2ccc(Cl)cc2)n1Cc1ccccc1	-2	12	7	x	1582	x
COc1ccc(OC)c(C2C(C(=O)c3cccs3)=C(O)C(=O)N2c2cc(C)on2)c1 (stereo not drawn)	-6	2	-2	x	1544	x
CCOC(=O)CSC(=S)NC(=O)c1ccc(OC)cc1	8	15	12	2487*	1985*	2008
Cc1cccc(N2CC3=C(C2=O)C(c2ccccc2)NC(=O)N3C)c1 (stereo not drawn)	3	-6	-4	1839	1560	1711
COc1ccc(C(=O)Nc2scc(-c3ccc(Cl)cc3Cl)c2C(N)=O)cc1	3	1	3	x	1986*	x
COc1cccc(-c2csc(N3CCN(C(=S)Nc4cccc(Cl)c4)CC3)n2)c1	5	9	14	x	2562*	x
Cn1cc(/C=N/n2cnc3sc4c(c3c2=O)CCCC4)c2ccccc21	7	2	10	x	1972*	x
c1ccc(-n2ncc3c(NCc4cccs4)ncnc32)cc1	8	9	5	1950	1716	2147*
CC1CN(C(=S)c2cccc([N+](=O)[O-])c2)CC(C)O1 (stereo not drawn)	6	5	7	2022	1594	1872
Cn1c(C(=O)N2CCCCCC2)cc2c(=O)n(C)c3ccccc3c21	0	-5	0	x	1564	x
